Measurements: PubChem BioAssay (NCI)
About 83,000 compounds went through this panel and 20% of them were active in at least one assay; those are over-represented in the sample as a whole.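 In brief: 96-well plates, 48 h treatment, single concentration, percent growth endpoint.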 Values without a mark were called inactive. Activity calls are given as the source filed them. Rule for the calls: active = growth percent below 10; inactive = the rest.

What was measured:
Assay in all cases: NCI-60 one-dose screen, 48 h (100 = growth as untreated, 0 = no growth, -100 = all killed)
Conditions in all cases: 10 µM unless noted
SR leukemia = tested on: SR leukemia
RPMI-8226 leukemia = tested on: RPMI-8226 leukemia
OVCAR-8 ovarian = tested on: OVCAR-8 ovarian
OVCAR-5 ovarian = tested on: OVCAR-5 ovarian
SK-OV-3 ovarian = tested on: SK-OV-3 ovarian
IGROV1 ovarian = tested on: IGROV1 ovarian
OVCAR-3 ovarian = tested on: OVCAR-3 ovarian
HS 578T breast = tested on: HS 578T breast
NCI/ADR-RES ovarian = tested on: NCI/ADR-RES ovarian
T-47D breast = tested on: T-47D breast
BT-549 breast = tested on: BT-549 breast
MDA-MB-435 melanoma = tested on: MDA-MB-435 melanoma
SW-620 colon = tested on: SW-620 colon
HCT-116 colon = tested on: HCT-116 colon
HCC-2998 colon = tested on: HCC-2998 colon
KM12 colon = tested on: KM12 colon
MCF7 breast = tested on: MCF7 breast

SMILES	growth (SR leukemia)	growth (RPMI-8226 leukemia)	growth (OVCAR-8 ovarian)	growth (OVCAR-5 ovarian)	growth (SK-OV-3 ovarian)	growth (IGROV1 ovarian)	growth (OVCAR-3 ovarian)	growth (HS 578T breast)	growth (NCI/ADR-RES ovarian)	growth (T-47D breast)	growth (BT-549 breast)	growth (MDA-MB-435 melanoma)	growth (SW-620 colon)	growth (HCT-116 colon)	growth (HCC-2998 colon)	growth (KM12 colon)	growth (MCF7 breast)
O=C1CN(Cc2ccc(C(=O)NO)cc2)C(=O)[C@@H](Cc2ccccc2)N1	113%	102%	95.6%	101%	96.5%	106%	109%	101%	110%	93.2%	101%	100%	102%	97.2%	109%	104%	–
CC1(C)NCCC[C@]2(C)[C@H]3C=CC4=C5C[C@](C)(CO)CC[C@]5(C)CC[C@@]4(C)[C@]3(C)CC[C@@H]12	-5.08% [100 µM] (active)	-43.8% [100 µM] (active)	-57.8% [100 µM] (active)	-98.7% [100 µM] (active)	-80.1% [100 µM] (active)	-84.5% [100 µM] (active)	-78.8% [100 µM] (active)	-46.8% [100 µM] (active)	-86.4% [100 µM] (active)	-63.9% [100 µM] (active)	-87.9% [100 µM] (active)	-95.6% [100 µM] (active)	-80.7% [100 µM] (active)	-77.4% [100 µM] (active)	-78.8% [100 µM] (active)	-85.5% [100 µM] (active)	-70.7% [100 µM] (active)
CC1(C)CC[C@]2(C(=O)O)CC[C@]3(C)[C@H](CC[C@@H]4[C@@]5(C)CCC(=O)C(C)(C)[C@@H]5CC[C@]43C)[C@H]2[C@H]1OC(=O)C(F)(F)F	14.6% [100 µM]	-42.9% [100 µM] (active)	-81.4% [100 µM] (active)	-53.1% [100 µM] (active)	-2.75% [100 µM] (active)	-64.7% [100 µM] (active)	-67.4% [100 µM] (active)	-42.1% [100 µM] (active)	-77.6% [100 µM] (active)	-25.2% [100 µM] (active)	-70% [100 µM] (active)	-69.3% [100 µM] (active)	-64.9% [100 µM] (active)	-66.3% [100 µM] (active)	-93.7% [100 µM] (active)	-75.7% [100 µM] (active)	–
O=C1Nc2ccccc2/C1=C/C(=O)c1ccc(N2CCCCC2)cc1	16.9%	26.9%	54.9%	104%	100%	50%	10.4%	93.4%	90.3%	59.9%	–	88.2%	-22.7% (active)	92.7%	105%	90.5%	68.9%
C=C(C)[C@@H]1CC[C@]2(c3ncc(C)o3)CC[C@]3(C)[C@H](CC[C@@H]4[C@@](C)(CCC#N)[C@H](C(=C)C)CC[C@]43C)[C@@H]12	14.9% [100 µM]	-41% [100 µM] (active)	-78.1% [100 µM] (active)	-97.2% [100 µM] (active)	-88.4% [100 µM] (active)	-87.6% [100 µM] (active)	-80.4% [100 µM] (active)	-28% [100 µM] (active)	-82.9% [100 µM] (active)	-73.4% [100 µM] (active)	-76% [100 µM] (active)	-84.6% [100 µM] (active)	-70% [100 µM] (active)	-81.8% [100 µM] (active)	-80.9% [100 µM] (active)	-75.1% [100 µM] (active)	-73.3% [100 µM] (active)
C[n+]1cccc(NC(=O)c2ccc3ccc4ccc(C(=O)Nc5ccc[n+](C)c5)nc4c3n2)c1	75%	61.5%	62.5%	79.5%	8.34% (active)	32.3%	62.4%	74.7%	101%	12%	90.4%	67.8%	56%	43.1%	42%	42.2%	54%
C=C(C)[C@@H]1CC[C@]2(C(=O)NCCCN)CC[C@]3(C)[C@H](CC[C@@H]4[C@@]5(C)CC[C@H](O)C(C)(C)[C@@H]5CC[C@]43C)[C@@H]12	23.7% [100 µM]	-6.66% [100 µM] (active)	-3.81% [100 µM] (active)	-47.7% [100 µM] (active)	-27.2% [100 µM] (active)	-6.94% [100 µM] (active)	-45.9% [100 µM] (active)	-4.98% [100 µM] (active)	-9.52% [100 µM] (active)	-12.8% [100 µM] (active)	-2.14% [100 µM] (active)	-32.4% [100 µM] (active)	-36.2% [100 µM] (active)	1.97% [100 µM] (active)	-23.4% [100 µM] (active)	-25.3% [100 µM] (active)	-8.46% [100 µM] (active)
CC(C)[C@H]1CCC2=C3CC[C@]45OC(=O)[C@@]6(CCC(C)(C)C[C@H]64)CC[C@@]5(C)[C@]3(C)CC[C@@]21C	60.3% [100 µM]	58.2% [100 µM]	70.3% [100 µM]	107% [100 µM]	75.3% [100 µM]	61% [100 µM]	80.2% [100 µM]	61.6% [100 µM]	81.9% [100 µM]	53.9% [100 µM]	82.1% [100 µM]	–	78.7% [100 µM]	51.6% [100 µM]	97.9% [100 µM]	76% [100 µM]	61.2% [100 µM]
c1coc2occoc=2o1	114%	100%	107%	101%	99.6%	109%	103%	104%	107%	98%	104%	102%	110%	109%	108%	106%	104%
O=c1[nH]c2cc(Cl)c(Cl)cc2n2cc3ncccc3c12	27.4%	76.1%	82.4%	146%	98.9%	86.2%	84.5%	99.2%	81.8%	49%	109%	87%	53.4%	71.1%	88%	78.4%	30.4%
O=[N+]([O-])c1ccc(O)c(-c2nc3ccccc3s2)c1	84.5%	51.1%	92%	112%	81.2%	70%	47.9%	67.3%	82.8%	49.7%	60.7%	71.4%	87.8%	73%	89.7%	77.2%	81%
CC(=O)O.CC(=O)O.O.[Fe]	124%	135%	99.1%	105%	94.1%	106%	108%	93.2%	102%	97.7%	–	128%	98.3%	108%	115%	104%	111%
CCOC(=O)c1cc(C(=O)c2ccc(OC)c(OC)c2)n2ccc(-c3ccccn3)cc12	75.8%	72.9%	37%	84%	6.14% (active)	54.7%	78.5%	64.2%	65.6%	23.1%	93.6%	–	58.6%	99.9%	90.5%	77.4%	73.3%
CC1(C)CC[C@]2(C(=O)O)CC[C@]3(C)C(=CC[C@@H]4[C@@]5(C)C/C(=C/c6cccnc6)[C@H](O)C(C)(C)[C@@H]5CC[C@]43C)[C@@H]2C1	37.3% [100 µM]	-12% [100 µM] (active)	13.2% [100 µM]	-2.1% [100 µM] (active)	1.32% [100 µM] (active)	2.18% [100 µM] (active)	-14.6% [100 µM] (active)	3% [100 µM] (active)	3.8% [100 µM] (active)	15.1% [100 µM]	0.607% [100 µM] (active)	7.02% [100 µM] (active)	13.3% [100 µM]	-33.4% [100 µM] (active)	-37.5% [100 µM] (active)	-38.1% [100 µM] (active)	3.95% [100 µM] (active)
C#CCNC(=O)CC[C@]1(C)[C@H]2CC[C@@H]3[C@@H]([C@@](C)(O)CCC=C(C)C)CC[C@@]3(C)[C@]2(C)CC[C@H]1C(=C)C	12.8% [100 µM]	-7.33% [100 µM] (active)	7.74% [100 µM] (active)	55.6% [100 µM]	66.6% [100 µM]	-62.6% [100 µM] (active)	-26.4% [100 µM] (active)	35.6% [100 µM]	53.6% [100 µM]	37.3% [100 µM]	41.8% [100 µM]	43.2% [100 µM]	-14.1% [100 µM] (active)	16.6% [100 µM]	87.2% [100 µM]	36% [100 µM]	30.5% [100 µM]
C=C(C)[C@@H]1CC[C@]2(C(=O)NCCCCCCN(CCCN)CCCN)CC[C@]3(C)[C@H](CC[C@@H]4[C@@]5(C)CC[C@H](OCCCN)C(C)(C)[C@@H]5CC[C@]43C)[C@@H]12	18.4% [100 µM]	29.3% [100 µM]	-28.3% [100 µM] (active)	90.5% [100 µM]	97.9% [100 µM]	27.3% [100 µM]	71.8% [100 µM]	94.9% [100 µM]	86.3% [100 µM]	85.3% [100 µM]	118% [100 µM]	89.6% [100 µM]	7.33% [100 µM] (active)	12.6% [100 µM]	77.1% [100 µM]	31.5% [100 µM]	14.5% [100 µM]
C[C@H]1[C@H](C)CC[C@]2(COC(=O)CCC(=O)O)CC[C@]3(C)C(=CC[C@@H]4[C@@]5(C)CCCNC(C)(C)[C@@H]5CC[C@]43C)[C@H]12	80.4% [100 µM]	59.7% [100 µM]	69.8% [100 µM]	88.5% [100 µM]	65.2% [100 µM]	54.9% [100 µM]	75.4% [100 µM]	41.8% [100 µM]	71.8% [100 µM]	36.7% [100 µM]	–	79.6% [100 µM]	87.7% [100 µM]	40.5% [100 µM]	71.9% [100 µM]	78% [100 µM]	54.9% [100 µM]
CCOc1cc(NC(=O)c2ccccc2)c(OCC)cc1N	110%	113%	113%	113%	114%	84.8%	108%	100%	111%	101%	130%	–	109%	118%	112%	105%	108%
N#C/C(C(=O)c1ccccc1)=C1/C(=O)Nc2ccc(F)cc21	118%	104%	101%	106%	84.5%	97.4%	106%	98.6%	97.5%	80.5%	102%	107%	101%	103%	104%	109%	96.4%
